We go through 40 compounds from PubChem BioAssay (Tox21).

Records with an inconclusive call do not appear. Active and inactive are the calls of the source. Calls come from the whole dose curve; as a rule, active = well fitted inhibition curve with a large enough effect in the repeat runs; inconclusive = weak or mixed curves; inactive = no such curve, though single readings can be large or run the other way.
% is set by controls: 0 for no effect and ±100 for the full control effect; potency is the fitted concentration of half-maximal effect.

This assay in a line: qHTS assay to identify small molecule antagonists of the estrogen related receptor (ERR) signaling pathway (AID 1224819; note: nearly all actives have a fitted effect of over 50% in size). The following applies: ERR reporter cell line, luciferase inhibition; series mostly up to 46.1 µM; activity change, negative = inhibition: at the top concentration. The text has this: National Center for Advancing Translational Sciences [NCATS]
NIH Chemical Genomics Center [NCGC]
U.S. Environmental Protection Agency [EPA]
National Institutes of Environmental Health Sciences [NIEHS]
National Toxicology Program [NTP]
U.S. Food and Drug Administration [FDA]
Estrogen related receptors (ERRs), the first orphan nuclear receptors discovered, play an important role in the control of cellular energy metabolism. ERRs are required for high-energy production in response to the environmental challenges. ERR-alpha was also identified as an adverse marker for breast cancer progression; ERR-alpha-positive tumors have a poor prognosis. To screen and to identify environmental compounds that perturb the ERR signaling pathways could provide valuable information for potential therapeutic or preventive measures in the treatment of metabolic disease. For identifying ERR antagonists, ERR cell line (provided by NTP) has been used to screen LOPAC library.
Tox21 Assay Protocol Summary:
The ERR cells were dispensed at 2,000 cells/5 ul/well in 1536-well white plates using a Multidrop dispenser. After the assay plates were incubated at a 37 C/5% CO2 incubator for 6 hours, 23 nL of compounds dissolved in DMSO, positive and negative controls or DMSO only was transferred to the assay plate by a pin tool. The plates were incubated at 37 C for 18 hours. 4 ul/well of One-Glo reagent was added into the assay plates using a Flying Reagent Dispenser. After 30 min incubation at room temperature, the luminescence intensity in the plates was measured using a ViewLux plate reader.
Take `S=C(NC1CCCCC1)N1CCC(c2cnc[nH]2)CC1`: the “activity change, negative = inhibition” value is -21.3% (inactive).

Take `CC(N)Cc1c[nH]c2ccc(O)cc12` (stereo not given): the “activity change, negative = inhibition” value was 6.35% (inactive). On the same count and under the same terms, the same measure for `NCC(O)c1cc(O)c(O)cc1F` (stereo not given): 1.7% (inactive). As to `CC(=O)c1c(O)c(C)c(O)c(Cc2c(O)c3c(c(C(=O)/C=C/c4ccccc4)c2O)OC(C)(C)C=C3)c1O`, the Potency is 10.6 µM (active). As to `CNCCc1ccc(O)c(O)c1`, the “activity change, negative = inhibition” value is 2.99% (inactive). Consider `NC(N)=Nc1ccc2[nH]c3c(c2c1)C[C@@]1(O)[C@H]2Cc4ccc(O)c5c4[C@@]1(CCN2CC1CC1)[C@H]3O5`, for which the “activity change, negative = inhibition” value is 22.9% (inactive). Regarding `C[C@@H]1O[C@@H](O[C@H]2C[C@@H](O)[C@]3(CO)[C@@H]4C(CC[C@]3(O)C2)[C@@]2(O)CC[C@H]([C@@H]3COC(=O)C3)[C@@]2(C)C[C@H]4O)[C@H](O)[C@H](O)[C@H]1O` (stereo not given in full), the Potency was 1.19 µM (active). `NC(CCCCCP(=O)(O)O)C(=O)O` (stereo not given): the “activity change, negative = inhibition” value was -9.51% (inactive). Same read-out and setting: then `CCCN1CCO[C@@H]2c3cc(O)ccc3OC[C@H]21`, with 14.8% (inactive); and `CN1CC[C@@]2(C)c3cc(OC(=O)Nc4ccccc4)ccc3N(C)[C@@H]12`, with 26.3% (inactive); and `CC(=O)NCCc1c[nH]c2ccccc12`, with 18.3% (inactive). Still for that read-out and setting: the same measure for `NNC(=O)c1ccc(O)cc1`: 23% (inactive); for `Clc1ccc(N2CC3CCC(C2)N3)nn1`: 13.5% (inactive).

In the case of `CCCN1CCC[C@@H](c2cccc(O)c2)C1`, the “activity change, negative = inhibition” value was 8.89% (inactive). Same read-out and setting: then `COc1ccc2[nH]cc(CCN)c2c1`, with 11.9% (inactive); and `Clc1cc(I)cc(Cl)c1NC1=NCCN1`, with -2.74% (inactive).

For the compound `CC(=O)OCC1=C(C(=O)[O-])N2C(=O)[C@@H](NC(=O)CCC[C@@H](N)C(=O)[O-])[C@H]2SC1.[Zn+2]`, the “activity change, negative = inhibition” value was 9.09% (inactive). The same measure, in the same setting: the same measure for `CN1CCC(c2c[nH]c3ccc(O)cc23)CC1`: 11.5% (inactive). On to `Clc1ccc(C(c2ccc(Cl)cc2)n2cc[n+](CC(OCc3ccc(Cl)cc3Cl)c3ccc(Cl)cc3Cl)c2)cc1` (stereo not given), for which the Potency is 19.6 µM (active).

As for `NC(CCP(=O)(O)O)C(=O)O` (stereo not given), the “activity change, negative = inhibition” value is 9.49% (inactive).

Turning to `C[N+]1(C)CCN(c2ccccc2)CC1`, the “activity change, negative = inhibition” value was 0.801% (inactive). Consider `O=C(O)Cc1cnc[nH]1`, for which the “activity change, negative = inhibition” value is 1.71% (inactive). On to `Nc1ccc(CCN2CCN(c3cccc(C(F)(F)F)c3)CC2)cc1`, for which the Potency is 13.9 µM (active). In the case of `O=[N+]([O-])c1cc(O)c(O)c([N+](=O)[O-])c1`, the “activity change, negative = inhibition” value is 12.7% (inactive).

For `CC(C)(C)c1o[nH]c(=O)c1CC(N)C(=O)O` (stereo not given), the “activity change, negative = inhibition” value is -8.47% (inactive).

On to `NC(=O)CN1CC(O)CC1=O` (stereo not given), for which the “activity change, negative = inhibition” value was 20.2% (inactive). On to `CO/C=C(/C(=O)OC)c1ccccc1Oc1cc(Oc2ccccc2C#N)ncn1`, for which the Potency was 4.86 µM (active). With `CCCN(CCC)C1Cc2cc(OC)c(OC)cc2C1`, the “activity change, negative = inhibition” value was 22.6% (inactive). With `COC(=O)N1CCN(C(=O)Cc2ccc(Cl)c(Cl)c2)C(CN2CCCC2)C1` (stereo not given), the “activity change, negative = inhibition” value is 6.03% (inactive). Same read-out and setting: then `Cc1[nH]c2ccc(O)cc2c1CCN`, with 6.19% (inactive).

Regarding `O=C1CCCN1CC#CCN1CCCC1`, the “activity change, negative = inhibition” value was 14.3% (inactive). On the same count and under the same terms, then `NC(CP(=O)(O)O)C(=O)O` (stereo not given), with 8.89% (inactive); and `O=P(O)(O)C(Cl)(Cl)P(=O)(O)O`, with 2.47% (inactive); and `Cc1cc([C@@H]2CCCN2C)on1`, with 1.05% (inactive).

Regarding `CCCN1CCc2cccc3c2[C@H]1Cc1ccc(O)c(O)c1-3`, the “activity change, negative = inhibition” value is -11.3% (inactive). As to `CP(=O)(O)C1=CCNCC1`, the “activity change, negative = inhibition” value was 7.99% (inactive). Still for that read-out and setting: then `C=CCN1CCC23c4c5ccc(O)c4O[C@H]2C(=O)CC[C@@]3(O)C1C5` (stereo not given in full), with 11.1% (inactive).

Turning to `C[C@]12N[C@H](Cc3ccccc31)c1ccccc12`, the “activity change, negative = inhibition” value is 2.75% (inactive). The same measure, in the same setting: then `c1ccc(C2(c3ccccc3)CC2C2=NCCN2)cc1` (stereo not given), with 3.33% (inactive); and `CCCCCN(C)CCC(O)(P(=O)(O)O)P(=O)(O)O`, with 16.3% (inactive).
